Laboratory results reported in PubChem BioAssay (NCI).
About 83,000 compounds went through this panel and 20% of them were active in at least one assay; those are over-represented in the sample as a whole.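 Testing used 96-well plates and a 48-hour single-concentration exposure. Example: -40 means 40% of the starting cells died.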 Values without a mark were called inactive. Activity calls are given as the source filed them. The calls were made as follows: active = growth percent below 10; inactive = the rest.

Assays:
Assay in all cases: NCI-60 one-dose screen, 48 h (100 = growth as untreated, 0 = no growth, -100 = all killed)
Details in all cases: 10 µM unless noted
SR leukemia = system: SR leukemia
RPMI-8226 leukemia = system: RPMI-8226 leukemia
OVCAR-8 ovarian = system: OVCAR-8 ovarian
OVCAR-5 ovarian = system: OVCAR-5 ovarian
OVCAR-4 ovarian = system: OVCAR-4 ovarian
SK-OV-3 ovarian = system: SK-OV-3 ovarian
IGROV1 ovarian = system: IGROV1 ovarian
OVCAR-3 ovarian = system: OVCAR-3 ovarian
HS 578T breast = system: HS 578T breast
NCI/ADR-RES ovarian = system: NCI/ADR-RES ovarian

| SMILES | growth (SR leukemia) | growth (RPMI-8226 leukemia) | growth (OVCAR-8 ovarian) | growth (OVCAR-5 ovarian) | growth (OVCAR-4 ovarian) | growth (SK-OV-3 ovarian) | growth (IGROV1 ovarian) | growth (OVCAR-3 ovarian) | growth (HS 578T breast) | growth (NCI/ADR-RES ovarian) |
| --- | --- | --- | --- | --- | --- | --- | --- | --- | --- | --- |
| O=C(Nc1ccccc1)Nc1ccc2cc3ccc(NC(=O)Nc4ccccc4)cc3nc2c1 | -18.6% (active) | 104% | -23.7% (active) | 92.4% | -31.9% (active) | 112% | 51% | -11.6% (active) | -26.7% (active) | 102% |
| NS(=O)(=O)c1ccc(Cn2c(SCC(=O)N/N=C/c3ccccc3O)nc3ccccc3c2=O)cc1 | 26.6% | 49.7% | 44.3% | 68.4% | 40.7% | 73% | 62.3% | 13.4% | 71.6% | 98.3% |
| c1ccc2c(-c3c[nH]c4ccccc34)c3c(cc2c1)[nH]c1ccccc13 | 29.4% | 54.5% | 90.7% | 96% | 57.8% | 84.5% | 69% | 59.3% | 84.1% | 56.6% |
| O=C(Nc1ccc(Cl)cc1)c1cc(NCc2cc(O)ccc2O)ccc1O | 9.06% (active) | 4.92% (active) | 70.4% | 116% | 80.5% | 103% | 84.2% | 48.8% | 90% | 82.9% |
| O=C(Cc1ccc(/C=C/C(=O)c2nccs2)cc1)Nc1ccccc1 | 2.31% (active) | 67% | 90.5% | 99.9% | 97.2% | 112% | 91.7% | 88.9% | 88.5% | 101% |
| Cc1ccc(-n2cc(-c3ccccc3)c3c2N=NN2CCN=C32)cc1 | 86% | 93.4% | 107% | 101% | 97.2% | 104% | 88.5% | 106% | 100% | 102% |
| COc1cc2c(=O)n(CCCN(C)C)c3c4cc5c(cc4ccc3c2cc1OC)OCO5 | 9.59% (active) | 6.97% (active) | 48.3% | 112% | 69.9% | 102% | 31.9% | 65.5% | 67.1% | 53.5% |
| O=S(=O)(Nc1ccc(-n2cnc3cc(-c4ccc(O)cc4)ccc32)cc1)c1ccccc1 | 78% | 69.1% | 84.4% | 111% | 74.1% | 127% | 91.4% | 95.8% | 97.3% | 91.9% |
| CC(=O)N1N=C(c2ccc(-n3ccc(C(F)(F)F)n3)c(F)c2)CC1c1ccc[nH]1 (stereo not given) | 92.8% | 80.8% | 98.9% | 105% | 102% | 118% | 112% | 107% | 106% | 104% |
| COc1ccc(NC(N)=NCCCOc2ccc(F)cc2)cc1 | 93.6% | 86% | 94.1% | 92.1% | 70.1% | 79.1% | 67.7% | 99.9% | 113% | 99% |
| O=C(c1nnc(Nc2ccccc2Br)o1)c1c[nH]c2ccccc12 | 103% | 93.6% | 94.9% | 99.6% | 106% | 83% | 72.6% | 97.2% | 104% | 102% |
| CC1=CCC(OC(=O)C(C)(O)CCC(O)(C(=O)OC2(C)C=CC(O)(C(C)C)CC2)C(C)C)(C(C)C)CC1 (stereo not given) | 103% | 107% | 105% | 108% | 109% | 105% | 101% | 108% | 105% | 108% |
| CC(=O)CCC(=O)OCc1cc(=O)c(O)co1 | 86.4% | 107% | 108% | 93.5% | 112% | 128% | 98.6% | 106% | 103% | 98.3% |
| N#C/C(=C\c1ccc(C(F)(F)F)cc1)c1cc2ccccc2[nH]1 | 95.7% | 72% | 101% | 108% | 92% | 93% | 94.5% | 104% | 104% | 104% |
| Cc1cc2nc3c4ccc(Br)cc4n(CCN(C)C)c3nc2cc1C | -2.61% (active) | -30.4% (active) | 21.6% | 25.1% | 12.3% | 33.8% | 4.76% (active) | 21.1% | 53.9% | 17% |
| C=C(C)[C@@H]1CC[C@]2(C(=O)N3CCN(C)CC3)CC[C@]3(C)[C@H](CC[C@@H]4[C@@]5(C)C/C(=C/c6ccncc6)C(=O)C(C)(C)[C@@H]5CC[C@]43C)[C@@H]12 | 9.44% (active) | 20.7% | 49.1% | 88.8% | 53% | 88.8% | 74.8% | 53.3% | 61.8% | 57.9% |
| O=C(c1ccccc1)N1N=C(c2ccc(-n3ccc(C(F)(F)F)n3)c(F)c2)CC1c1ccc[nH]1 (stereo not given) | 104% | 101% | 104% | 104% | 116% | 141% | 108% | 116% | 107% | 100% |
| COc1cc2nc(-c3ccc(Cl)cc3)cc(OCCCN3CCOCC3)c2cc1OC | 12.9% | 20.4% | 42.7% | 42.8% | 70.4% | 68.4% | 35.6% | 77.8% | 76.4% | 44.6% |
| CC1(C)CC[C@]2(C(=O)O)CC[C@]3(C)C(=CC[C@@H]4[C@@]5(C)Cc6c([nH]c7ccccc67)C(C)(C)[C@@H]5CC[C@]43C)[C@@H]2C1 | 41.3% | 23.2% | 35% | 80.9% | 36.8% | 62.4% | 58% | 37.2% | 75.2% | 34.2% |
| O=C1c2ccc3c4c(ccc(c24)C(=O)N1CCCNCc1ccccc1)C(=O)N(CCCNCc1ccccc1)C3=O | -47.2% (active) | -36.7% (active) | -50.7% (active) | -20.6% (active) | -97.2% (active) | -11.4% (active) | -23.4% (active) | -63.4% (active) | -32.3% (active) | -26.5% (active) |
| CC1=C(C(=O)/C=C/c2ccc(N(C)C)cc2)C(c2ccccc2)NC(=S)N1 (stereo not given) | 96.8% | 101% | 102% | 102% | 107% | 111% | 98.9% | 109% | 98.2% | 100% |
| O=C(Nc1cccc(C2=NCCN2)c1)c1ccc(-c2ccc(C(=O)Nc3cccc(C4=NCCN4)c3)cc2)cc1 | 72.4% | 24.8% | 80.7% | 88.5% | 96.6% | 111% | 88.7% | 121% | 97.6% | 104% |
| CC(Oc1ccc(C(=O)O)cc1C(F)(F)F)c1ccc(Oc2ccccc2)cn1 (stereo not given) | 71.7% | 99.9% | 96.6% | 102% | 106% | 124% | 98.4% | 104% | 99.6% | 75.2% |
| Cn1ccnc1C(=O)/C=C/c1ccc(CC(=O)Nc2ccc(F)cc2)cc1 | 14.4% | 1.1% (active) | 12.7% | 65.5% | 30.3% | 85.4% | 39.3% | 6.19% (active) | 57.7% | 21.7% |
| CCOC(=O)/C(C#N)=C1/NNC(=Nc2cccnc2)S1 | 118% | 107% | 92.2% | 102% | 100% | 85.7% | 111% | 101% | 96.7% | 105% |
| COc1c(Cl)c2c(c(OC)c1OC)-c1ccc(SC)c(=O)cc1[C@@H](NC(=O)OCC(F)(F)F)CC2 | -0.191% (active) | 2.59% (active) | 20% | 35% | 39.6% | 48.2% | 13.5% | -14.2% (active) | 12.1% | 14.6% |
| C=CCN1C(=O)/C(=C/C(=O)OC)S/C1=N\NC(=O)c1cc2ccc1/C=C\c1ccc(cc1)/C=C\2 | 1.79% (active) | -9.36% (active) | 88.2% | 96.1% | 97.1% | 140% | 89.2% | 86.4% | 93.6% | 89.5% |
